Values joined by “and” are separate entries in the source; they are usually repeats but may differ in a detail not shown here. Equal values may be shown once. About 2,000 (36%) of roughly 5,500 compounds were called active. About 18% were inconclusive and are not listed. Rule as the data show it: active = normalized growth mostly below about 0.91 (no sharp cut-off); inconclusive = no clear call, values can overlap the other calls; inactive = mostly above about 0.92. Some of the results follow.
Assay: chemical genetic growth profiling, strain panel (AID 1159580);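 also: tested at 20 µM; growth read once vehicle control cultures reached saturation at 30 °C; 1 = growth at the plate median or of vehicle wells; lower values mean less growth of the strain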
Settings: S. cerevisiae deletion strains, growth OD

Measured: normalized growth

COc1cc2c(c(OC)c1OC)-c1ccc(OC)c(=O)cc1[C@@H](NC(C)=O)CC2
inactive: locus YAL013W, strain DEP1, stronger effect = lower value 1.02 | locus YAL021C, strain ccr4, stronger effect = lower value 1.01 | locus YAL026C, strain drs2, stronger effect = lower value 1 | locus YAL030W, strain snc1, stronger effect = lower value 0.988 | locus YBL061C, strain skt5, stronger effect = lower value 1 | locus YBR009C, strain hhf1, stronger effect = lower value 0.985 | locus YBR021W, strain FUR4, stronger effect = lower value 1.04 | locus YBR023C, strain chs3, stronger effect = lower value 0.998 | locus YBR171W, strain sec66, stronger effect = lower value 1.01 | locus YBR229C, strain ROT2, stronger effect = lower value 1.02 | locus YBR231C, strain swc5, stronger effect = lower value 1.02 | locus YBR279W, strain paf1, stronger effect = lower value 1 | locus YCL011C, strain gbp2, stronger effect = lower value 1 | locus YCL016C, strain dcc1, stronger effect = lower value 0.986 | locus YCL029C, strain bik1, stronger effect = lower value 1.03 | locus YCL069W, strain vba3, stronger effect = lower value 1 | locus YCR088W, strain abp1, stronger effect = lower value 1.01 | locus YDL005C, strain med2, stronger effect = lower value 1.01 | locus YDL035C, strain GPR1, stronger effect = lower value 1.02 | locus YDL040C, strain nat1, stronger effect = lower value 1.01 | locus YDL074C, strain BRE1, stronger effect = lower value 1.04 | locus YDL101C, strain DUN1, stronger effect = lower value 1.02 | locus YDL134C, strain PPH21, stronger effect = lower value 1.02 | locus YDL185W, strain tfp1, stronger effect = lower value 1.04 | locus YDL192W, strain arf1, stronger effect = lower value 1.02 | locus YDR001C, strain nth1, stronger effect = lower value 1.02 | locus YDR069C, strain doa4, stronger effect = lower value 1.04 | locus YDR101C, strain arx1, stronger effect = lower value 1.02 | locus YDR137W, strain rgp1, stronger effect = lower value 0.988 | locus YDR159W, strain sac3, stronger effect = lower value 0.999 | locus YDR162C, strain NBP2, stronger effect = lower value 1.03 | locus YDR195W, strain ref2 0.974 | locus YDR297W, strain sur2, stronger effect = lower value 1.01 | locus YDR318W, strain mcm21, stronger effect = lower value 1.03 | locus YDR334W, strain swr1, stronger effect = lower value 1.01 | locus YDR335W, strain msn5, stronger effect = lower value 0.998 | locus YDR388W, stronger effect = lower value 1.03 | locus YDR392W, strain spt3, stronger effect = lower value 0.968 | locus YDR502C, strain sam2, stronger effect = lower value 1.02 | locus YEL003W, strain gim4, stronger effect = lower value 1 | locus YEL037C, strain rad23, stronger effect = lower value 1.01 | locus YEL061C, strain CIN8 (second series), stronger effect = lower value 0.999 | locus YEL061C, strain CIN8, stronger effect = lower value 1.01 | locus YER015W, strain faa2, stronger effect = lower value 1.01 | locus YER016W, strain bim1, stronger effect = lower value 0.963 | locus YER110C, stronger effect = lower value 1.02 | locus YER111C, strain swi4, stronger effect = lower value 1.02 | locus YER155C, strain BEM2 (second series), stronger effect = lower value 1.02 | locus YER155C, strain BEM2, stronger effect = lower value 1.01 | locus YER167W, strain BCK2, stronger effect = lower value 1.02 | locus YFR010W, strain ubp6, stronger effect = lower value 1.01 | locus YGL078C, strain dbp3, stronger effect = lower value 1.03 | locus YGL086W, strain mad1, stronger effect = lower value 1.02 | locus YGL167C, strain pmr1, stronger effect = lower value 1.02 | locus YGL173C, strain kem1, stronger effect = lower value 1.03 | locus YGL227W, strain vid30, stronger effect = lower value 1.01 | locus YGL240W, strain doc1, stronger effect = lower value 1.03 | locus YGL248W, strain PDE1, stronger effect = lower value 1.03 | locus YGL253W, strain hxk2, stronger effect = lower value 1 | locus YGR078C, strain PAC10, stronger effect = lower value 1.03 | locus YGR135W, strain pre9, stronger effect = lower value 1.03 | locus YGR229C, strain SMI1, stronger effect = lower value 1.02 | locus YGR252W, strain gcn5, stronger effect = lower value 1.07 | locus YHR013C, strain ard1, stronger effect = lower value 0.986 | locus YHR027C, strain rpn1, stronger effect = lower value 1.01 | locus YHR030C, strain SLT2, stronger effect = lower value 1.01 and 1.04 | locus YHR079C, strain IRE1 (second series), stronger effect = lower value 1.04 | locus YHR079C, strain IRE1, stronger effect = lower value 1.04 | locus YHR094C, strain hxt1, stronger effect = lower value 1.02 | locus YHR129C, strain ARP1, stronger effect = lower value 1.01 | locus YHR142W, strain chs7, stronger effect = lower value 0.996 | locus YHR200W, strain rpn10, stronger effect = lower value 1.03 | locus YIL066C, strain RNR3, stronger effect = lower value 1.02 | locus YIL073C, strain SPO22, stronger effect = lower value 1.04 | locus YIL125W, strain kgd1, stronger effect = lower value 1.03 | locus YIR030C, strain dcg1, stronger effect = lower value 1.04 | locus YJL092W, strain hpr5, stronger effect = lower value 1.01 | locus YJL095W, strain BCK1 (second series), stronger effect = lower value 1 | locus YJL095W, strain BCK1, stronger effect = lower value 1.04 and 1.02 | locus YJL115W, strain asf1, stronger effect = lower value 1.02 | locus YJL129C, strain trk1, stronger effect = lower value 1.01 | locus YJL134W, strain LCB3, stronger effect = lower value 1.02 | locus YJL154C, strain vps35, stronger effect = lower value 0.995 | locus YJL164C, strain tpk1, stronger effect = lower value 0.984 | locus YJL166W, strain qcr8, stronger effect = lower value 1.02 | locus YJL168C, strain set2, stronger effect = lower value 1.02 | locus YJL187C, strain SWE1 (second series), stronger effect = lower value 1.03 | locus YJR043C, strain POL32, stronger effect = lower value 1 | locus YJR066W, strain TOR1, stronger effect = lower value 0.988 | locus YJR075W, strain HOC1, stronger effect = lower value 1.02 | locus YKL009W, strain mrt4, stronger effect = lower value 1.01 | locus YKL068W, stronger effect = lower value 1.03 | locus YKL085W, strain MDH1 (second series), stronger effect = lower value 1.06 | locus YKL085W, strain MDH1, stronger effect = lower value 1.06 | locus YKL160W, strain elf1, stronger effect = lower value 1.02 | locus YKL190W, strain CNB1, stronger effect = lower value 1.01 | locus YKR001C, strain vps1, stronger effect = lower value 1.03 | locus YKR026C, strain gcn3, stronger effect = lower value 1.06 | locus YKR091W, strain srl3, stronger effect = lower value 0.985 | locus YLL001W, strain dnm1, stronger effect = lower value 1.01 | locus YLL026W, stronger effect = lower value 0.991 | locus YLL041C, strain sdh2, stronger effect = lower value 1.01 | locus YLR027C, strain aat2, stronger effect = lower value 1.01 | locus YLR039C, strain RIC1, stronger effect = lower value 1.05 | locus YLR058C, strain SHM2, stronger effect = lower value 1.03 | locus YLR102C, strain apc9, stronger effect = lower value 1.03 | locus YLR113W, strain HOG1, stronger effect = lower value 1.04 | locus YLR221C, strain rsa3, stronger effect = lower value 0.997 | locus YLR258W, strain gsy2, stronger effect = lower value 1.01 | locus YLR262C, strain YPT6 (second series), stronger effect = lower value 1.04 | locus YLR262C, strain YPT6, stronger effect = lower value 1.04 | locus YLR268W, strain sec22, stronger effect = lower value 1.04 | locus YLR320W, strain mms22, stronger effect = lower value 1.01 | locus YLR330W, strain CHS5, stronger effect = lower value 1.02 | locus YLR342W, strain FKS1 (second series), stronger effect = lower value 1.03 | locus YLR342W, strain FKS1, stronger effect = lower value 1.01 | locus YLR357W, strain rsc2, stronger effect = lower value 1.02 | locus YLR370C, strain arc18, stronger effect = lower value 1.01 | locus YLR371W, strain rom2, stronger effect = lower value 1.03 | locus YLR384C, strain iki3, stronger effect = lower value 1.02 | locus YLR418C, strain cdc73, stronger effect = lower value 1.06 | locus YML016C, strain PPZ1, stronger effect = lower value 1.03 | locus YML032C, strain rad52, stronger effect = lower value 1.02 | locus YML120C, strain ndi1, stronger effect = lower value 1.02 | locus YML124C, strain tub3, stronger effect = lower value 1.03 | locus YMR058W, strain fet3, stronger effect = lower value 1.01 | locus YMR078C, strain ctf18, stronger effect = lower value 1.04 | locus YMR125W, strain sto1, stronger effect = lower value 1.01 | locus YMR129W, stronger effect = lower value 1.02 | locus YMR205C, strain PFK2, stronger effect = lower value 1 | locus YMR223W, strain ubp8, stronger effect = lower value 1.04 | locus YMR231W, strain pep5, stronger effect = lower value 1.01 | locus YMR307W, strain GAS1, stronger effect = lower value 0.99 | locus YNL067W, strain RPL9B, stronger effect = lower value 1.03 | locus YNL071W, strain lat1, stronger effect = lower value 1 | locus YNL128W, strain TEP1, stronger effect = lower value 1.03 | locus YNL153C, strain GIM3, stronger effect = lower value 1.02 | locus YNL183C, strain NPR1, stronger effect = lower value 0.99 | locus YNL209W, strain ssb2, stronger effect = lower value 1 | locus YNL233W, strain BNI4, stronger effect = lower value 1.02 | locus YNL248C, strain rpa49, stronger effect = lower value 0.947 | locus YNL250W, strain rad50, stronger effect = lower value 1 | locus YNL271C, strain bni1, stronger effect = lower value 1.04 | locus YNL298W, strain CLA4, stronger effect = lower value 1.03 | locus YNL307C, strain MCK1, stronger effect = lower value 1.03 | locus YNL322C, strain KRE1 (second series), stronger effect = lower value 1.02 | locus YNR049C, strain mso1, stronger effect = lower value 1.03 | locus YNR052C, strain pop2, stronger effect = lower value 1.02 | locus YOL012C, strain htz1 0.756 | locus YOL147C, strain pex11, stronger effect = lower value 1.04 | locus YOR001W, strain rrp6, stronger effect = lower value 1.02 | locus YOR061W, strain CKA2, stronger effect = lower value 1.03 | locus YOR069W, strain VPS5, stronger effect = lower value 1.01 | locus YOR070C, strain gyp1, stronger effect = lower value 0.995 | locus YOR080W, strain dia2, stronger effect = lower value 1.02 | locus YOR083W, strain WHI5, stronger effect = lower value 1.02 | locus YOR106W, strain vam3, stronger effect = lower value 1.03 | locus YOR136W, strain idh2, stronger effect = lower value 1.02 | locus YOR144C, strain elg1, stronger effect = lower value 1.03 | locus YOR184W, strain ser1, stronger effect = lower value 1.04 | locus YOR231W, strain MKK1, stronger effect = lower value 1.03 | locus YOR265W, strain rbl2, stronger effect = lower value 1.01 | locus YOR270C, strain vph1, stronger effect = lower value 1.01 | locus YOR290C, strain snf2, stronger effect = lower value 1.01 | locus YOR316C, strain cot1, stronger effect = lower value 1.04 | locus YPL051W, strain arl3, stronger effect = lower value 1.02 | locus YPL055C, strain LGE1, stronger effect = lower value 1.04 | locus YPL078C, strain atp4, stronger effect = lower value 1.02 | locus YPL106C, strain sse1, stronger effect = lower value 0.989 | locus YPL240C, strain hsp82, stronger effect = lower value 1 | locus YPL241C, strain CIN2, stronger effect = lower value 1.01 | locus YPL256C, strain CLN2, stronger effect = lower value 1.12 | locus YPR119W, strain clb2, stronger effect = lower value 1.03 | locus YPR141C, strain kar3, stronger effect = lower value 1.05 | locus YPR163C, strain tif3, stronger effect = lower value 1.04 | locus YPR167C, strain met16, stronger effect = lower value 1.04 | strain wtn01, stronger effect = lower value 1.01

Source: PubChem BioAssay AID1159580 (chemical genetic matrix, 2015)
